Consider 40 compounds from PubChem BioAssay (Tox21).

SMILES strings stand for the structures. “And” between values parts separate entries of the source, which are not always exact repeats. Equal entries are not always repeated. Inconclusive results are not listed. The source made the active and inactive calls. Calls follow the shape of the dose curve; as a rule, active = well fitted cell-killing curve with a large enough effect in the repeat runs; inconclusive = weak or mixed curves, or effect the other way; inactive = flat fitted curve, though single readings scatter.
% is scaled to controls: 0 for no effect and ±100 for the full control effect; potency is read from the fitted curve at half-maximal effect.

A short description of this assay: qHTS RealTime-Glo MT Cell Viability Assay in HEK293 cells - 40 hour (AID 1224874). Also: nearly all actives have a fitted effect of over 50% in size. As to conditions: RealTime-Glo luminescence; max response: hits give low values. An excerpt: U.S. Tox21 Program National Center for Advancing Translational Sciences [NCATS] NIH Chemical Genomics Center [NCGC] U.S. Environmental Protection Agency [EPA] National Institutes of Environmental Health Sciences [NIEHS] National Toxicology Program [NTP] U.S. Food and Drug Administration [FDA] Tox21 Assay Overview: Measure of cell viability is critical in the cell-base assay. Analysis of cell viability is necessary for the characterization of cell responses to cytotoxic drugs and environmental stress. A RealTime-Glo MT Cell Viability Assay to monitor cell viability in real time of continues cell culture during 40 hours of compound treatment was used to screen Tox21 10K library compounds in Hek293 cells. The RealTime-Glo MT Cell Viability Assay is a nonlytic, homogeneous, bioluminescent method to measure cell viability in real time using a simple, plate-based method. The assay involves adding NanoLuc luciferase and a cell-permeant prosubstrate to cells in culture. Viable cells reduce the proprietary prosubstrate to generate a substrate for NanoLuc luciferase. This substrate diffuses from cells into the surrounding culture medium, where it is rapidly used by the NanoLuc Enzyme to produce a luminescent signal. The signal correlates with the number of viable cells, making the assay well suited for cytotoxicity studies.
Tox21 Assay Protocol Summary: The mixture of Hek293 cell suspension and reagents were dispensed at 600cells/6 ul/well in 1536-well tissue culture treated black solid bottom plates using a Multidrop dispenser. After the assay plates were incubated at a 37 C/5% CO2 incubator for 5 hours, 23 nL of compounds dissolved in DMSO, positive and negative controls was transferred to the assay plate by a pintool work station. The plates were incubated at 37 C for 40 hours. The luminescence intensity were measured at 0h, 8h, 16h, 24h, 32h and 40h time points using ViewLux plate reader during compound treatment.
A general note: In qHTS, concentration-response curves come from the screen itself.
With `CCc1nccnc1CC`, the max response was 3.61% (inactive).

As to `C=CCS(=O)(=O)O`, the max response is 0.443% (inactive).

With `COc1ccc2c(c1)CCCC2=O`, the max response was 0.353% (inactive).

Regarding `CO/N=C(/C(=O)N[C@@H]1C(=O)N2C(C(=O)OCOC(=O)C(C)(C)C)=C(C)CS[C@H]12)c1csc(N)n1`, the max response is 3.21% (inactive).

Turning to `Cc1nc2c([nH]1)c(=O)n(C)c(=O)n2Cc1ccco1`, the max response is 1.42% (inactive).

With `CCCCCCCCCCCCCCCCC`, the max response was 5.06% (inactive).

With `CCOC(=O)c1ccc(C)cc1`, the max response was 8.25% (inactive).

Regarding `O=C(O)Cc1ccc(CCNS(=O)(=O)c2ccc(Cl)cc2)cc1`, the max response is -1.15% (inactive).

Consider `CC(=O)N(CC(O)CO)c1c(I)c(C(=O)NCCO)c(I)c(C(=O)NCC(O)CO)c1I` (stereo not given), for which the max response is 9.14% (inactive).

Take `CC(=O)OCC(CCn1cnc2cnc(N)nc21)COC(C)=O`: the max response was -0.0813% (inactive).

As for `Cn1cc(S(C)=O)c(=O)c2ccc(F)cc21` (stereo not given), the max response is -13.8% (inactive).

With `CC/C=C\CC/C=C/CO`, the max response was 6.89% (inactive).

On to `CC(C)(C)NCCNC(C)(C)C`, for which the max response is -0.754% (inactive).

As to `Nc1c2c(nc3ccccc13)CCCC2O` (stereo not given), the max response is 24.6% (inactive).

As for `CCn1ccnc1CC1COc2ccccc2O1` (stereo not given), the max response was -26.6% (inactive).

As to `C/C=C(\C)C#N`, the max response was -3.01% (inactive).

For the compound `CCCN1CCCC[C@H]1C(=O)Nc1c(C)cccc1C`, the max response is 3.8% (inactive).

On to `Cc1sccc1Br`, for which the max response was 6.36% (inactive).

On to `CCCCCCCCCCCC`, for which the max response was 0.33% (inactive).

Regarding `COC(=O)NN`, the max response was 1.74% (inactive).

For `CCCCCSCCCCC`, the max response is -8.65% (inactive).

Take `O=C1CCCN1C1CCCCC1`: the max response was 6.98% (inactive).

With `CN1CCC(=C2c3ccccc3CC(=O)c3sccc32)CC1`, the max response was -28.2% (inactive).

`CO[Si](CCCOCC1CO1)(OC)OC` (stereo not given): the max response was 0.892% (inactive) and 6.22% (inactive).

For `NC(=O)c1ccc(N)cc1`, the max response is -2.31% (inactive).

For `FC1(F)C(F)(F)C(F)(F)C2(F)C(F)(F)C(F)(F)C(F)(F)C(F)(F)C2(F)C1(F)F` (stereo not given), the max response was 1.37% (inactive).

As for `CS(=O)(=O)O`, the max response is 2.93% (inactive).

With `COc1cc(C(=O)N2CCCCCCC2)cc(OC)c1OC`, the max response was 9.63% (inactive).

Take `CCN(CC)CCNC(=O)c1cc(S(C)(=O)=O)ccc1OC`: the max response is 3.02% (inactive).

`CC1(C)C(O)C(C)(C)C1O` (stereo not given): the max response was 0.527% (inactive).

For the compound `CC(C)(c1ccc(O)cc1)c1ccc(O)cc1`, the Potency is 48 µM (active).

Take `CN(C)CCCSc1ccccc1NC(=O)/C=C/c1ccccc1`: the max response is -11.2% (inactive).

Regarding `NC(=O)c1ccc([N+](=O)[O-])cc1`, the max response was 2.32% (inactive).

For the compound `O=[N+]([O-])c1ccc(F)cc1F`, the max response is 9.7% (inactive).

For the compound `O=C(O)CCCl`, the max response is 13% (inactive).

As for `CCCCCCCCCCCCN(CCCCCCCCCCCC)CCCCCCCCCCCC`, the max response was 0.0553% (inactive).

For `CCCCC(CC)COC(=O)c1ccccc1O` (stereo not given), the max response is 0.0024% (inactive).

As to `ClC(Cl)(Br)Br`, the max response is -1.43% (inactive).

As to `Cc1[nH]c(=O)c(C#N)cc1-c1ccc2nccn2c1`, the max response is 5.99% (inactive).

`CCCCCCCCS(=O)(=O)Cl`: the max response was 19.7% (inactive).
